Shown are actives, neighbours in structure and some others; about 3% of the full set was active somewhere.
IP6K1 inhibitor: blocks human inositol hexakisphosphate kinase 1. Q92551. IP6K1 kinase, ADP-Glo luminescence, 2 h; stronger effect = lower value. activity change, % (series mostly up to about 58 µM). 140,000 compounds, 0.81% hits; in the data active = activity change below about -25%; also: % is scaled to controls: 0 for no effect and ±100 for the full control effect
Target sequence (Q92551 whole entry, looked up): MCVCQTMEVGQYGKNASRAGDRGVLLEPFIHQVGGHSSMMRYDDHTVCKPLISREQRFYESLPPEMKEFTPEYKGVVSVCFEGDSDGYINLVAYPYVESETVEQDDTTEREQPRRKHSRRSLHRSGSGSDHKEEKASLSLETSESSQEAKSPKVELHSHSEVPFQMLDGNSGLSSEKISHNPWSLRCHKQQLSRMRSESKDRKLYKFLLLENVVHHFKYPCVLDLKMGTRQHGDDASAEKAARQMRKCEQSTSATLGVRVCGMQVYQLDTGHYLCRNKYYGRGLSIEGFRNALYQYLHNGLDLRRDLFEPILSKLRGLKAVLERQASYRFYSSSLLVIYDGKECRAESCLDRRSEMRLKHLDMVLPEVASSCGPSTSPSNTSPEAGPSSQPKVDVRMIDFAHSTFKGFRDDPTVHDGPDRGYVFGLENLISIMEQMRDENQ
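ADP-Glo luminescence measures ADP made by human IP6K1 during a 2 h RT reaction with ATP/IP6 (mix at 1.3 mM/130 uM); top library doses 57.5 and 19.1 uM final.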
SNCA expr inh: reduces expression of the alpha-synuclein gene | HEK-293 SNCA-luciferase knock-in, luminescence, 24 h | Potency, µM (doses to about 57.2 µM), inactives show at the highest dose activity change, negative = inhibition, hits mostly inhibitors | 140,000 compounds, 0.17% hits | AID 1671194;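 also: potency is read from the fitted curve at half-maximal effect; plate controls were DMSO cells for no effect and cell-free wells for full effect; nearly all actives have a fitted effect of over 45% in size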
HEK293 viab: cell viability loss counter-screen; HEK-293-SNCA-luc viability, GF-AFC fluorescence, 24 h; Potency, µM (highest dose often 57.1 µM), for the others: at the top dose activity change, negative = cytotoxicity, actives largely listed as cytotoxic; 150,000 compounds, 0.12% hits;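 also: potency is read from the fitted curve at half-maximal effect; 0% = DMSO-treated cells and -100% = medium-only wells without cells; nearly all actives have a fitted effect of over 30% in size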
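HEK-293-SNCA-luc cells (1500/well) plated 24 h, then exposed 24 h to a dilution series; GF-AFC added 30 min at 37C, fluorescence 405/540 nm; normalised to medium-only and DMSO wells, Hill fit.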
KDM5B inhibitor: inhibitors of human KDM5B histone demethylase; Q9UGL1; KDM5B demethylase, FDH-coupled NADH fluorescence (FDH is formaldehyde dehydrogenase); Potency, µM (top dose mostly 57.7 µM), most hits filed as inhibitors; 220,000 compounds, 2.6% hits; also: potency is read from the fitted curve at half-maximal effect; 0% is about no effect; nearly all actives have a fitted effect of over 70% in size
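Compound dilutions met 200 nM (final) KDM5BΔAP for 10 min at room temperature before substrate addition. The substrate mix held 12.5 µM H3K4me3 with cofactors 25 µM α-ketoglutarate and 50 µM Fe²⁺. NADH signal gain over 30 min defined activity.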
Starred values were filed as active, the others as inactive; i = inactive; ? = inconclusive; · = not tested or not shown; [ ] = remark or other dose. Unless noted, calls follow the shape of the dose curve; as a rule, active = well fitted curve in the direction sought with a large enough effect; inconclusive = small, poorly fitted or top-dose-only effect, or another doubt; inactive = no such curve, though single readings can be large; an effect the other way counts as inactive or inconclusive.

SMILES | IP6K1 inhibitor | SNCA expr inh | HEK293 viab | KDM5B inhibitor
COc1ccc(C(=O)NCc2nnc3c(-c4nc(C)no4)cccn23)cc1 | 30 | -2% | -12% | 25µM*
COc1ccc(-c2cc3c(=O)n(CCNC(=O)c4cc(OC)cc(OC)c4)ccn3n2)cc1 | -5 | -10% | -3% | i
Cc1ccc(Nc2ccnc(N3CCC(C(=O)NC4CCCC4)CC3)n2)cc1 | 5 | -2% | 0%[12.5 µM] | ·
CCOCCNC(=O)c1cc(-c2ccc(Cl)cc2Cl)nc2c1cnn2C | -1 | 2% | -4% | ·
CCN(CC)CCOc1ccc(Nc2ncc3cc(-c4c(Cl)cccc4Cl)c(=O)n(C)c3n2)cc1 | · | 3µM* | ? | ·
CCC(CC)C(=O)N1C[C@@H](CO)[C@@H]2Oc3ccc(Cl)cc3[C@@H]21 | 9 | · | · | ·
COc1ccc(-c2nc(C)nc3c2CN(C(=O)Nc2ccc(Cl)cc2)CC3)cc1 | -5 | 1% | -8% | ·
c1csc(-c2nc(N3CCOCC3)c3ccccc3n2)c1 | · | · | · | i
COc1ccccc1C(=O)N1CC(Oc2cccc(-c3nc(-c4ccccc4)no3)c2)C1 | -3 | 162% | -8% | 22µM*
O=C(CNC(=O)c1cccc(-c2ccc(C(F)(F)F)cc2)c1)NCc1cccc(Cl)c1 | -16 | ? | 5%[12.5 µM] | ·
Cc1cc(-c2cc3c(n(Cc4cccnc4)c2=O)CCN(C(=O)CCc2ccccc2)C3)ccc1F | 8 | -23% | 2% | 25µM*
COc1ccc2[nH]c3c(c2c1)CCN(C)C31CCN(C(=O)c2cc(C)[nH]n2)CC1 | -4 | 63% | -4%[12.5 µM] | ?
COc1ccc(-c2ccc3nnc(CNC(=O)Cc4cccc(OC)c4)n3n2)cc1 | -6 | -1% | -7% | 25µM*
COCCN1CCN(Cc2ccc(-c3n[nH]c4c3C(=O)c3c(NC(=O)NN5CCOCC5)cccc3-4)cc2)CC1 | 1 | · | 0.15µM* | ·
CNC(=O)c1cc(C2CC2)nc2c1c(C1CCN(C(=O)c3ccc(C(F)(F)F)cc3)CC1)nn2C | -7 | · | · | ·
COCCNC(=O)[C@@H]1C[C@@H](c2ccc(F)cc2)N([S+](=O)([O-])c2cccnc2)C1 | -3 | 30%[87.6 µM] | 3%[87.6 µM] | 35µM*
Cc1cccc(CNC(=O)c2cc3c(N4CCCC4)nc(C)cn3n2)c1 | 7 | 13% | 12% | i
O=C(c1ccccc1F)N1CCC(N2CC3(CCCC3)C2c2ccccc2)CC1 (stereo unspecified) | 0 | -24% | -2% | ·
CN1CCN(C(=O)c2cccc3c2NCCC3)CC12CCNC(=O)CC2 (stereo unspecified) | 12 | -9% | 6% | 25µM*
CCc1ccccc1-n1nc(-c2c(C)nc3scc(CC(=O)NCCC(C)C)n3c2=O)cc1C | 0 | ? | -21% | 25µM*
COc1cccc(CNC(=O)C2CCN(C(=O)c3ccc(-c4cccc(OC)c4)cc3)CC2)c1 | 7 | -6% | 5%[12.5 µM] | ·
COc1ccc(-c2ccc3c(n2)CN(Cc2csc(C)n2)C(=O)CO3)cc1F | -6 | 4%[87.6 µM] | 2%[87.6 µM] | 35µM*
CCN1CC(CNc2nccc(-c3c(C)nn(C)c3C)n2)CC1=O (stereo unspecified) | 8 | -17% | -8% | 28µM*
CC(C)CN(Cc1nnc2cc(-c3nc(-c4ccccc4)no3)ccn12)CC(C)C | 18 | 6% | 3% | ?
Cc1ccccc1C(=O)NC1CCN(c2nccc(Nc3ccccc3F)n2)CC1 | 3 | 41% | ? | ·
SMILES | IP6K1 inhibitor | SNCA expr inh | HEK293 viab | KDM5B inhibitor
O=C(c1ccc(F)cc1)N1CCC2(CC1)CC(N(Cc1ccc(F)cc1)C1CC1)CCO2 (stereo unspecified) | -11 | ? | -12% | i
CNCCN1C(=O)CC[C@H]2CN(c3ncc(Cl)cc3F)CC[C@H]21 | 11 | -23% | 13% | 25µM*
COc1ccc(OC)c(CN2CCCn3nc(C)c(-c4cnccc4C)c32)c1 | 4 | -28%[87.6 µM] | -7%[87.6 µM] | 32µM*
CN(C)c1cc(=O)c2ccnc(-c3ccccc3Oc3ccccc3)c2o1 | -11 | 111%[87.6 µM] | 7%[87.6 µM] | 35µM*
Cc1noc(C)c1-c1cc(-c2ccccc2F)cn2cncc12 | -8 | 14%[87.6 µM] | 1%[87.6 µM] | 35µM*
COc1ccc(OC)c([S+](=O)([O-])c2nnn3c2nc(N2CCC(F)CC2)c2ccccc23)c1 | 6 | -5% | 9% | 50µM*
CSc1ccc(-c2nc(CN3CCN(C(C)=O)CC3)c(C)o2)cc1 | 43 | 32% | -11% | 20µM*
COc1cccc(CCC(=O)NCc2nnc3cc(-c4nc(C5CC5)no4)ccn23)c1 | 10 | 6% | -3% | 28µM*
O=C(Cn1ccn2nc(-c3ccc(F)cc3)c(CO)c2c1=O)NCc1ccccc1Cl | 3 | -4% | 18% | 28µM*
CC(C)(C)CNc1ccc(C(=O)N2CCC(CN3CCCC3=O)CC2)cn1 | 41 | -28% | 9% | 14µM*
O=C(c1nc(-c2ccc(Cl)cc2Cl)c2cnccn12)N1CCN(c2ncccn2)CC1 | -13 | -6% | -1% | ?
O=C(NCCc1ccc(Cl)cc1)C1CCN(Cc2ccccc2-c2cccnc2)CC1 | 24 | -17% | -9%[12.5 µM] | ·
COc1ccccc1Nc1ncc2c(n1)CN(C(=O)c1cc3ccccc3n1C)CCN2 | -13 | -12%[87.6 µM] | -4%[87.6 µM] | 40µM*
Cc1noc(-c2cccn3c(CNC(=O)c4ccc(F)c(Cl)c4)nnc23)n1 | 20 | 4% | -9% | 14µM*
O=C(c1cc2ccccc2[nH]1)N1CCC2(CC1)CN(c1ncccn1)CC2CO (stereo unspecified) | 0 | 13% | -16% | ?
CC1(C(=O)Nc2ccccc2)CCc2cnc(N3CCOCC3)nc21 (stereo unspecified) | 4 | -3%[87.6 µM] | 14%[87.6 µM] | 35µM*
Cc1cccc(NC(=O)Cn2ccn3nc4c(c3c2=O)CCCC4)c1C | 38 | 23% | 1% | 28µM*
COc1ccc(CNC(=O)c2nc3cccnc3n(Cc3ccc(OC)cc3)c2=O)cc1 | -3 | -5% | -3%[12.5 µM] | ·
Cc1ncccc1-c1nc2cc(C(=O)NC3CC3)ccc2o1 | 18 | 4%[87.6 µM] | 2%[87.6 µM] | ·
CCN1CC(c2ccccc2)CC2(CCN(C(=O)CCn3cccn3)CC2)C1 (stereo unspecified) | 3 | 19% | -3% | i
COc1cc(CNC(=O)c2c(C)noc2-c2cc(OC)c(OC)c(OC)c2)cc(OC)c1 | -10 | 3% | 9% | 28µM*
CCN1C[C@H]2COc3ccccc3[C@H]2N(C(=O)COC)CCC1=O | -15 | · | · | ·
O=C(C1CCN(c2nc3ncccc3o2)CC1)N1CCOCC1 | 18 | 12%[87.6 µM] | 5%[87.6 µM] | ·
CC(C)(C)OC(=O)N1CC(Nc2ccccc2O)C1 | -5 | 130%[87.6 µM] | 4%[87.6 µM] | 100µM*
NC(=O)c1noc2c1CN(c1cc(-c3ccccc3)nc3ccnn13)CC2 | 38 | 8% | -16% | 25µM*
CCN1CCN(C(=O)Cn2c(C)ccc(NC(=O)Nc3ccc(C)cc3)c2=O)CC1 | -7 | 14% | 1% | ?
C=CCNC(=O)c1ccc(-c2nnc3ccc(NC(=O)C4CCC4)cn23)cc1 | -5 | 142% | -12% | 22µM*
O=C1NCCCCCCN(Cc2cccc(F)c2)[C@H]2CCC[C@@H]12 | 13 | ? | -9% | ?
O=C(NCCc1ccccc1)c1ccc2nccn2c1 | 17 | 92%[87.6 µM] | 0%[87.6 µM] | ·

Assay outcomes as filed in PubChem.
